Hit rate of the full screen: of about 340,000 compounds, about 3,300 (0.97%) were called active. Roughly 9% stayed inconclusive and do not appear here. Calls follow the shape of the dose curve; as a rule, active = well fitted inhibition curve with a large enough effect; inconclusive = small, poorly fitted or top-dose-only effect, or effect the other way; inactive = flat fitted curve, though single readings scatter. The list shows a part of the results.
Assay: qHTS Assay for Modulators of miRNAs and/or Inhibitors of miR-21; also: nearly all actives have a fitted effect of over 55% in size
Settings: HeLa miR-21-FLuc reporter, luciferase luminescence, 48 h; actives lower the signal
Description: MLSCN Grant: 1 R21 NS059478-01 Assay Provider: Qihong Huang, The Wistar Institute NCGC Assay Overview: MicroRNAs (miRNAs) are endogenously encoded small (~20-25 nucleotides), nonprotein-coding RNAs that are involved in post-transcriptional repression of target messenger RNAs (mRNAs) (Le and Hannon, 2004). Estimated to be involved in the regulation of 30% of all protein-coding mRNAs (Filipowicz et al., 2008), miRNAs play a significant role in many biological processes including cellular differentiation and tissue development (Ghildiyal and Zamore, 2009).
NCGC Assay Protocol Summary: Reagents: HeLa cells stably expressing firefly luciferase (FLuc) under the control of a CMV promoter (upstream) and a miR-21 binding sequence directly downstream of the gene. These cells endogenously express miR-21. Control compounds used were compound C3 (provided by collaborator), N6-phenyladenosine (MP Biomedicals, 0215379625), and DMSO. Assay Summary: 6uL of HeLa miR-21-FLuc cells in assay buffer (DMEM, Invitrogen #21063-029; 10% FBS, HyClone #SH30071.03) were dispensed at 2000cells/well (3.3 x 10^5 cells/mL) into Greiner solid-white TC-treated 1536-well plates using a Multidrop Combi (Thermo Fisher Scientific). Plates were incubated for one hour at 37 degree Celsius, 95% humidity, 5% CO2. These assay plates were then treated with 23nL of compound or DMSO using a Kalypsys pin tool, which allows for delivery of a 24-point titration of each compound to the assay plate, with a final compound concentration ranging from approximately 40uM to 5pM. Assay plates were then incubated for 48 hours. After incubation, plates were allowed to come to RT for one hour prior to delivery of 3uL of 3X luciferase detection reagent. After a 15 minute incubation to allow for cell lysis, luciferase activity was measured using a ViewLux CCD imager (PerkinElmer), with an average exposure time of 2-12 seconds. Keywords: NIH Roadmap, MLPCN, MLSMR, qHTS, miR-21, microRNA, firefly luciferase, FLuc.
Potency is read from the fitted curve at half-maximal effect.

Potency, active:
COc1ccc(-c2nnc(SCC(=O)c3ccc[nH]3)n2-c2ccccc2)cc1 13.1 µM
O=C(NNC(=S)Nc1ccc(Br)cc1Cl)c1ccco1 3.29 µM
COc1ccccc1NC(=O)C/C(C)=N/NC(=O)c1ccccn1 1.85 µM
O=C(OCc1csc(-c2ccccc2)n1)c1ccc(O)cc1 14.7 µM
Nc1nc2sc3c(c2c(=O)s1)CCCC3 16.5 µM
CCc1ccc(C(=O)N/N=C(\C)c2ccncc2)s1 20.7 µM
COc1cc(/C=N/Nc2nc3ccccc3s2)ccc1O 2.93 µM
O=C(Nc1cccc(F)c1)c1ccc(-c2ccccc2Cl)o1 2.93 µM
COc1ccc(-c2csc(NCc3ccco3)n2)cc1C 5.85 µM
O=c1oc2ccccc2cc1-c1ccc(O)cc1 4.65 µM
O=C(COc1ccc(Cl)cc1Cl)NC(=O)N1CCCCC1 6.56 µM
O=C(Nc1cc2c(cc1Cl)OCCCO2)c1ccc(F)cc1 3.69 µM
CC(=O)C(C)Oc1ccc2c3c(c(=O)oc2c1)CCCCC3 (stereo not given) 2.93 µM
Cc1ccc2c(C)c(C(=O)N(C)C(C)c3ccon3)oc2c1C (stereo not given) 16.5 µM
O=C(CCCC(=O)c1ccc(F)cc1)c1ccc(F)cc1 3.29 µM
O=C(Nc1ccccc1[N+](=O)[O-])C1COc2ccccc2O1 (stereo not given) 3.29 µM
Cc1ccc(C(=O)Cn2nnc3ccccc32)cc1 2.33 µM
c1ccc(CSCc2nc3ccccc3[nH]2)cc1 7.36 µM
Fc1ccc(-c2nc(-c3cnccn3)no2)c(Cl)c1 0.464 µM
Cn1c(NC(=O)CCC2CCCCC2)cc(=O)n(C)c1=O 1.17 µM
C/C(=N\Nc1ccccc1C(=O)O)c1ccncc1 8.26 µM
Cc1cc(Cl)c2oc(C(=O)N(C)Cc3ccon3)c(C)c2c1 4.65 µM
CCOCCn1c(N2CCN(c3ccccc3)CC2)nc2c1c(=O)[nH]c(=O)n2C 6.56 µM
O=C(O)C1CC=CCC1C(=O)NCCc1csc(-c2ccccc2)n1 (stereo not given) 18.5 µM
O=C1c2ccccc2S(=O)(=O)N1CC1CC(c2ccc(Cl)cc2)=NO1 (stereo not given) 2.93 µM
O=C1c2ccccc2S(=O)(=O)N1CC1CC(c2ccccc2Cl)=NO1 (stereo not given) 4.14 µM
O=C(COC(=O)Cn1cnc2ccccc21)Nc1ccc2c(c1)C(=O)c1ccccc1C2=O 2.07 µM
COc1ccc(Nc2ncnc3c2c(C)c(C)n3CCO)cc1 0.736 µM
COc1ccccc1Nc1ncnc2c1c(C)c(C)n2CCO 14.7 µM
Cc1c(C)n(CCO)c2ncnc(Nc3ccc(F)cc3)c12 14.7 µM
O=[N+]([O-])c1ccccc1N/N=C/c1cccc(O)c1O 2.61 µM
O=[N+]([O-])c1ccc(N/N=C/c2cccc(O)c2O)cc1 6.56 µM
O=[N+]([O-])c1ccccc1N/N=C\c1ccccc1Cl 0.656 µM
CCCOc1ccc(/C=N/Nc2ccccc2[N+](=O)[O-])c(O)c1 0.0656 µM
O=[N+]([O-])c1ccccc1NC(=S)N/N=C/c1ccc(O)c(O)c1 1.85 µM
COc1ccccc1/C=N\Nc1ccccc1[N+](=O)[O-] 1.04 µM
O=C(CCS(=O)(=O)c1ccccc1)NC12CC3CC(CC(C3)C1)C2 2.07 µM
O=C(CCCc1ccccc1)NC12CC3CC(CC(C3)C1)C2 1.65 µM
Cc1ccc2nc(-c3ccc(N4C(=NC(=O)CCC(=O)O)SC5CS(=O)(=O)CC54)cc3)sc2c1 (stereo not given) 3.29 µM
CCCC(=O)N=C1SC2CS(=O)(=O)CC2N1c1ccc(-c2nc3ccc(C)cc3s2)cc1 (stereo not given) 2.93 µM
NNc1nc(-c2ccccc2)nc2sc3c(c12)CCCC3 0.464 µM
Nc1nc(-c2cccnc2)nc2sc3c(c12)CCCC3 4.65 µM
NNc1nc(-c2ccccc2Cl)nc2sc3c(c12)CCCC3 5.21 µM
CC1CCN(C(=O)c2cccc(NC(=O)c3nsc4ccccc34)c2)CC1 7.36 µM
CC1CCN(C(=O)c2ccc(NC(=O)c3nsc4ccccc34)cc2)CC1 1.85 µM
CCOC(=O)C1CCCN(C(=O)c2ccc(NC(=O)c3nsc4ccccc34)cc2)C1 (stereo not given) 3.69 µM
COc1ccc2nc(Nc3ccc4c(c3)OCO4)sc2c1 4.65 µM
COc1ccc2nc(Nc3nc4cc5c(cc4s3)OCCO5)sc2c1 13.1 µM
COC(=O)CCc1sc(Nc2ccccc2)nc1-c1ccc(OC)cc1 16.5 µM
COc1ccc(Nc2nc(C)c(-c3ccccc3)s2)cc1 6.56 µM
COc1ccc(Nc2nc3ccc(OC)cc3s2)cc1 3.69 µM
O=c1c2c(nc3cc(-c4ccc(F)cc4)[nH]n13)CCC2 1.04 µM
COC(=O)C1C(=O)C=C(Nc2ccc(F)cc2)CC1c1ccc(OC)cc1 (stereo not given) 10.4 µM
Cc1ccc2c(Cl)c(C(=O)NCCc3ccccc3)sc2c1 6.56 µM
Cc1cc(OCC(=O)N(C)C2CCCCC2)ccc1Cl 1.65 µM
Cc1cn(CCC(=O)Nc2ccccc2N2CCOCC2)c2ccccc12 9.27 µM
CCCS/C(N)=N/N=C/c1cc(C)ccc1O 1.47 µM
COc1cc(Cl)c(NC(=O)c2cc3ccccn3n2)c(OC)c1 6.56 µM
CCOc1ccc(CNC(=O)c2cc3ccccn3n2)cc1 7.36 µM
CC(C)Oc1ccc(CNC(=O)c2cc3ccccn3n2)cc1 6.56 µM
CN(C)c1ccc(-n2cc3c(=O)n(C)c(=O)n(C)c3c2)cc1 11.7 µM
COCc1cc(C)nc2sc(C(=O)Nc3ccc(OC)cc3)c(N)c12 16.5 µM
COCc1cc(C)nc2sc(C(=O)Nc3cccc(OC)c3)c(N)c12 2.07 µM
COCc1cc(C)nc2sc(C(=O)Nc3nccs3)c(N)c12 13.1 µM
Nc1c(-c2nc(-c3ccccc3Cl)no2)nnn1-c1ccccc1F 0.826 µM

Source: PubChem BioAssay AID2289 (National Center for Advancing Translational Sciences (NCATS), 2010)
